Records with an inconclusive call do not appear. Entries that show only a call come without a potency. Activity calls are given as the source filed them. Calls follow the shape of the dose curve; as a rule, active = well fitted cell-killing curve with a large enough effect; inconclusive = small, poorly fitted or top-dose-only effect, or effect the other way; inactive = no such curve, though single readings can be large or run the other way.
Potency is read from the fitted curve at half-maximal effect.

A short description of the assay: Quantitative High-Throughput drug screen in 47 multiple myeloma cell lines against the NCATS MIPE library collection: OCIMY1_PLB cell viability assay (AID 1918979). Also: nearly all actives have a fitted effect of over 35% in size. The settings on record: OCI-MY1 myeloma viability, CellTiter-Glo ATP, 48 h; series mostly up to 45.8 µM. The source says:
PI: Beverly A. Mock Ph.D.
Laboratory of Cancer Biology and Genetics,
Center for Cancer Research, National Cancer Institute,
National Institute of Health, Bethesda, Maryland
Drug resistance and disease progression are common in multiple myeloma (MM) patients, underscoring the need for new therapeutic combinations. […] We hypothesized that effective combinations would reduce MYC expression and enhance p16 activity. […] These preclinical data identify potentially useful drug combinations for evaluation in drug-resistant MM and reveal potential mechanisms of combined drug sensitivity.
Described herein is the primary MIPE qHTS used to cherrypick compounds. Validated compounds were then further tested for potential synergistic activiy.
[1] Peat TJ, Gaikwad SM, Dubois W, Gyabaah-Kessie N, Zhang S, Gorjifard S, Phyo Z, Andres M, Hughitt VK, Simpson RM, Miller MA, Girvin AT, Taylor A, Williams D, D'Antonio N, Zhang Y, Rajagopalan A, Flietner E, Wilson K, Zhang X, Shinn P, Klumpp-Thomas C, McKnight C, Itkin Z, Chen L, Kazandijian D, Zhang J, Michalowski AM, Simmons JK, Keats J, Thomas CJ, Mock BA. Drug combinations identified by high-throughput screening promote cell cycle transition and upregulate Smad pathways in myeloma. Cancer Lett. 2023 Aug 1;568:216284. doi: 10.1016/j.canlet.2023.216284. Epub 2023 Jun 24. PMID: 37356470; PMCID: PMC10408729.
SEQUENCE No. (e.g., 1, 2, 3, etc.); […] (e.g., Cells, Incubation, Reagent, etc.); VALUE and DESCRIPTION.
1; Cells; 5 uL; white, solid bottom 1536-well Greiner assay plate.
2; Compounds; 23 nL; Kalypsis pin tool (Wako USA) equipped with a 1536-well pin head to transfer to the assay plates.
3; Incubation; 48 hours; 37C incubation.
4; Reagent;5uL; CellTiter Glo (Promega).
5; Detector; 425V; Luminescence; Viewlux PerkinElmer.
NOTES (numbers refer to Sequence numbers above)
1. The cell-based screening methods employed in this study were like those previously published. Briefly, the corresponding myeloma cell lines were screened in 1,536-well plates with 500 cells, 5-uL per well for inhibition of cell viability (assessed by measuring ATP levels with CellTiterGlo).
2. NCATS MIPE 4.0 library of approved and investigational drugs were added using the Kalypsis pin tool. Wells treated with DMSO only for 100% viability and media only for 0% viability were used as controls.
3. The assay plates were covered and incubated for 48 hours in a 37C, 5% CO2 incubator with controlled humidity.
4. After 48 hours, CellTilter-GloTM luminescent substrate mix (Promega) reagent was added to the assay plate and plates we incubated for 5 min at room temperature.
5. Signal was measured as median relative luminescence units on a ViewLux (PerkinElmer) multiplate reader.
[1] Heske CM, Davis MI, Baumgart JT, Wilson K, Gormally MV, Chen L, Zhang X, Ceribelli M, Duveau DY, Guha R, Ferrer M, Arnaldez FI, Ji J, Tran HL, Zhang Y, Mendoza A, Helman LJ, Thomas CJ. Matrix Screen Identifies Synergistic Combination of PARP Inhibitors and Nicotinamide Phosphoribosyltransferase (NAMPT) Inhibitors in Ewing Sarcoma. Clin Cancer Res. 2017 Dec 1;23(23):7301-7311. doi: 10.1158/1078-0432.CCR-17-1121. Epub 2017 Sep 12. PMID: 28899971; PMCID: PMC6636827.
For orientation: ATP-based viability assays read luminescence as a measure of living cells.
For `CC(C)(C)[C@]1(O)C[C@@H]2OC(=O)C[C@@]23C(=O)O[C@@H]2OC(=O)[C@H](O)C213` (stereo not given in full), the Potency entry was “inactive”.

As to `O=C(O)CNC(=O)c1c(O)c2ccccc2n(Cc2ccccc2)c1=O`, the Potency result was “inactive”.

With `CCC(=O)OC1CCC2C3CCC4=CC(=O)CC[C@@]4(C)C3CC[C@]12C` (stereo not given in full), the Potency entry was “inactive”.

On to `CC1=C(O)C(=O)C=C2C1=CC=C1[C@@]2(C)CC[C@@]2(C)[C@@H]3C[C@](C)(C(=O)O)CC[C@]3(C)CC[C@]12C`, for which the Potency was 833 nM (active).

For the molecule `CC(C)(O)C(=O)Nc1ccc([N+](=O)[O-])c(C(F)(F)F)c1`, the Potency entry was “inactive”.

Turning to `C[C@]12CC[C@@H]3[C@@H](CCC4=CC(=O)CC[C@@H]43)[C@@H]1CC[C@@H]2OC(=O)CCc1ccccc1`, the Potency result is “inactive”.

As to `C[C@]12CCC(=O)C(O)=C1CC[C@@H]1[C@H]3CCC(=O)[C@@]3(C)CC[C@@H]12`, the Potency result was “inactive”.

As for `CC(C)(O)C=CC(=O)[C@](C)(O)[C@H]1[C@H](O)C[C@]2(C)[C@@H]3CC=C4[C@@H](C=C(O)C(=O)C4(C)C)[C@]3(C)C(=O)C[C@@]12C`, the Potency is 105 nM (active).

Turning to `CC(O)=C(C#N)C(=O)Nc1cc(Br)ccc1Br`, the Potency result is “inactive”.

Consider `C[C@@H]1[C@H](O)[C@@H](C)C=CC=CCCC=CC=CC=CC=C[C@H](O[C@H]2O[C@@H](C)[C@H](O)[C@@H](N)[C@@H]2O)CC2O[C@](O)(C[C@@H](O)[C@H](O)CC[C@@H](O)C[C@@H](O)C[C@@H](O)CC(=O)O[C@H]1C)C[C@H](O)[C@H]2C(=O)O`, for which the Potency result was “inactive”.

For `CC(C)N(CCNC(=O)CN1CCCC1=O)C(C)C`, the Potency result is “inactive”.

Consider `C[C@@H]1CC[C@H]2[C@@H](C)C(=O)O[C@@H]3O[C@@]4(C)CC[C@H]1[C@]32OO4`, for which the Potency result was “inactive”.

For `C=CCON=C(C[C@H]1O[C@@H]2O[C@]3(C)CC[C@@H]4[C@H](C)CC[C@@H]([C@H]1C)[C@@]24OO3)[C@H]1O[C@@H]2O[C@]3(C)CC[C@H]4[C@H](C)CC[C@@H]([C@@H]1C)[C@@]24OO3`, the Potency is 187 nM (active).

As for `N#C[C@H](O[C@@H]1O[C@H](CO[C@@H]2O[C@H](CO)[C@H](O)[C@H](O)[C@H]2O)[C@H](O)[C@H](O)[C@H]1O)c1ccccc1`, the Potency is 20900 nM (active).

`CC(=Cc1csc(C)n1)[C@@H]1C[C@H]2O[C@]2(C)CCC[C@H](C)[C@@H](O)[C@@H](C)C(=O)C(C)(C)[C@@H](O)CC(=O)O1`: the Potency result is “inactive”.

For the molecule `COC1=CC(C)=C[C@@H](C)[C@@H](O)[C@@H](C)CC(C)=CC=C[C@H](OC)[C@H]([C@@H](C)[C@@H](O)[C@H](C)[C@@]2(O)C[C@@H](O)[C@H](C)[C@@H](C(C)C)O2)OC1=O`, the Potency was 3.7 nM (active).

With `O=C(Oc1ccc([N+](=O)[O-])cc1)N1CCC(C(O)(c2ccc3c(c2)OCO3)c2ccc3c(c2)OCO3)CC1`, the Potency entry was “inactive”.

Turning to `CC1(N2CCC(n3c([C@@H]4CCCNC4)nc4ccccc43)CC2)CCCCCCC1`, the Potency was 20900 nM (active).

Take `CCNC(=O)CC1N=C(c2ccc(Cl)cc2)c2cc(OC)ccc2-n2c(C)nnc21` (stereo not given): the Potency was 18700 nM (active).

Regarding `C=C[C@@H]1CN2CCC1C[C@H]2[C@H](O)c1ccnc2ccccc12` (stereo not given in full), the Potency entry was “inactive”.

Consider `CCc1c(C(=O)C(N)=O)c2c(OCC(=O)O)cccc2n1Cc1ccccc1`, for which the Potency entry is “inactive”.

As to `CN(C)NC(=O)CCC(=O)O`, the Potency entry is “inactive”.

With `O=c1[nH]c2ccccc2n1C1CCN(Cc2ccc(-c3[nH]c4cc5ncnc5cc4nc3-c3ccccc3)cc2)CC1`, the Potency was 18700 nM (active).

With `Cc1c(N)nc([C@H](CC(N)=O)NC[C@@H](N)C(N)=O)nc1C(=O)N[C@H](C(=O)N[C@@H](C)[C@H](O)[C@@H](C)C(=O)N[C@@H](C(=O)NCCc1nc(-c2nc(C(=O)NCCC[S+](C)C)cs2)cs1)[C@@H](C)O)C(O[C@H]1O[C@H](CO)[C@H](O)[C@@H](O)[C@@H]1O[C@H]1O[C@H](CO)[C@@H](O)[C@H](OC(N)=O)[C@H]1O)c1cnc[nH]1` (stereo not given in full), the Potency is 13200 nM (active).

With `CCOC(=O)Nc1ccc(NCc2ccc(F)cc2)cc1N`, the Potency result was “inactive”.

Turning to `COc1ccc(N(C(=O)Oc2c(C)cccc2C)c2ccnc(Nc3ccc(N4CCN(C)CC4)cc3)n2)c(OC)c1`, the Potency entry is “inactive”.

In the case of `CC=C(C)C(=O)O[C@H]1C(C)=C2[C@@H]3OC(=O)[C@@](C)(O)[C@@]3(O)[C@@H](OC(=O)CCC)C[C@](C)(OC(C)=O)[C@@H]2[C@@H]1OC(=O)CCCCCCC`, the Potency is 105 nM (active).

As for `C[C@@H]1O[C@@H](O[C@@H]2C=C3CC[C@@H]4[C@@H](CC[C@]5(C)[C@H](c6ccc(=O)oc6)CC[C@@]45O)[C@@]3(C)CC2)[C@H](O)[C@H](O)[C@H]1O`, the Potency was 16.6 nM (active).

Turning to `COc1cccc2c1[C@]13CCN(CC4CC4)[C@H](C2)[C@]1(OC)CCC(=O)C3`, the Potency entry was “inactive”.

For the molecule `CCOC(=O)c1cncn1[C@H](C)c1ccccc1`, the Potency result was “inactive”.

Take `CC(C)[C@]12O[C@@H]1[C@@H]1O[C@]13[C@]1(O[C@H]1C[C@@H]1C4=C(CC[C@@]13C)C(=O)OC4)[C@H]2O`: the Potency entry was “inactive”.

Turning to `C#CC1(O)CCC2C3CCC4=CC(=O)CCC4(C)C3CCC21C` (stereo not given), the Potency result is “inactive”.

On to `CC[C@@]1(O)C(=O)OCc2c1cc1n(c2=O)Cc2cc3ccccc3nc2-1`, for which the Potency was 418 nM (active).

In the case of `C[C@@H]1CC[C@@]2(OC1)O[C@H]1C[C@H]3[C@@H]4CC=C5C[C@@H](O[C@@H]6O[C@H](CO)[C@@H](O[C@@H]7O[C@@H](C)[C@H](O)[C@@H](O)[C@@H]7O)[C@H](O)[C@@H]6O[C@@H]6O[C@@H](C)[C@H](O)[C@@H](O)[C@@H]6O)CC[C@]5(C)[C@@H]4CC[C@]3(C)[C@@H]1[C@H]2C`, the Potency is 1660 nM (active).

As for `CO[C@H]1CCC(O[C@H]2C[C@H]([C@]3(C)CC[C@]4(C[C@H](O)[C@@H](C)[C@@H]([C@@H](C)C=C(C)C(=O)[C@H](C)C[C@H](C)C(=O)O)O4)O3)O[C@]3(O[C@@H]([C@H]4O[C@@](O)(CO)[C@H](C)C[C@H]4C)C[C@H]3C)[C@H]2C)O[C@H]1C` (stereo not given in full), the Potency was 5260 nM (active).

On to `c1ccc2c(CN3CCNCC3)cccc2c1`, for which the Potency entry is “inactive”.

For `COCC1(CO)C(=O)C2CCN1CC2` (stereo not given), the Potency was 2090 nM (active).

Take `O=c1cccc2n1CC1CNC[C@H]2C1`: the Potency result was “inactive”.

As for `CN1CCN(c2ccc([N+](=O)[O-])c3no[n+]([O-])c23)CC1`, the Potency was 26400 nM (active).

For the molecule `CN(C)[C@@H]1C(=O)C(C(N)=O)=C(O)[C@@]2(O)C(=O)C3=C(O)c4c(O)cccc4[C@@](C)(O)[C@H]3[C@H](O)[C@@H]12`, the Potency result is “inactive”.

For the origin of these results see PubChem BioAssay (NCATS).
